Measurements as given in PubChem BioAssay (Tox21).
Results filed as inconclusive are left out. Some structures have more than one record in an assay (separate samples or runs), and their calls can disagree. Calls of active or inactive are those of the source. Calls follow the shape of the full dose curve.

What was measured:
[1] = biological target: Acetylcholinesterase (Homo sapiens) (UniProt P22303); assay: Acetylcholinesterase (AChE) small molecule antagonists: colormetric cell-based qHTS assay (AID 1347395); conditions: SH-SY5Y cells AChE activity, colorimetric (Ellman); series mostly up to 115 µM; also: nearly all actives have a fitted effect of over 30% in size; also: potency is read from the fitted curve at half-maximal effect
In short: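 Quantitative HTS in attached SH-SY5Y cells: 30 min compound exposure, then 90 min with acetylthiocholine and DTNB at 37 C; colour from thiocholine reports AChE activity.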

[2] = biological target: Acetylcholinesterase (Homo sapiens) (UniProt P22303); assay: Acetylcholinesterase (AChE) small molecule antagonists: enzyme-based qHTS assay (AID 1347397); conditions: Potency: AChE enzyme activity inhibition; outcome: AChE enzyme activity inhibition; series mostly up to 115 µM; also: nearly all actives have a fitted effect of over 55% in size; also: potency is read from the fitted curve at half-maximal effect
In short: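 Enzyme inhibition was scored from DTNB-detected thiocholine formed by recombinant human AChE acting on acetylthiocholine. The 30 min compound preincubation and 10 min substrate reaction were both run at room temperature, with DMSO as vehicle control.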

[3] = biological target: Acetylcholinesterase (Homo sapiens) (UniProt P22303); assay: Acetylcholinesterase (AChE) small molecule antagonists: fluorescence cell-based qHTS assay (AID 1347398); conditions: SH-SY5Y cells; Potency: AChE activity; outcome: AChE activity; series mostly up to 115 µM; also: nearly all actives have a fitted effect of over 50% in size; also: potency is read from the fitted curve at half-maximal effect
In short: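 Endogenous acetylcholinesterase of SH-SY5Y neuroblastoma cells is measured in situ. After overnight attachment and 30 min compound exposure, cells receive acetylthiocholine and Thiolite Green; fluorescence is read after 40 min at room temperature.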

[4] = biological target: Acetylcholinesterase (Homo sapiens) (UniProt P22303); assay: Acetylcholinesterase (AChE) small molecule antagonists: enzyme-based qHTS assay with human liver microsomes (AID 1347399); conditions: Potency: qHTS inhibition; outcome: qHTS inhibition; series mostly up to 115 µM; also: nearly all actives have a fitted effect of over 60% in size
In short: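 Recombinant human AChE (50 mU/mL in the enzyme mix) and human liver microsomes (0.25 mg/mL final) were preincubated with compound and NADPH (0.25 mg/mL final) for 30 min at 37 C. Acetylthiocholine/DTNB was then added; thiocholine was read colorimetrically after 10 min at room temperature.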
% is scaled to controls: 0 for no effect and ±100 for the full control effect.

Chain of Acetylcholinesterase (Homo sapiens) (P22303 whole entry, looked up): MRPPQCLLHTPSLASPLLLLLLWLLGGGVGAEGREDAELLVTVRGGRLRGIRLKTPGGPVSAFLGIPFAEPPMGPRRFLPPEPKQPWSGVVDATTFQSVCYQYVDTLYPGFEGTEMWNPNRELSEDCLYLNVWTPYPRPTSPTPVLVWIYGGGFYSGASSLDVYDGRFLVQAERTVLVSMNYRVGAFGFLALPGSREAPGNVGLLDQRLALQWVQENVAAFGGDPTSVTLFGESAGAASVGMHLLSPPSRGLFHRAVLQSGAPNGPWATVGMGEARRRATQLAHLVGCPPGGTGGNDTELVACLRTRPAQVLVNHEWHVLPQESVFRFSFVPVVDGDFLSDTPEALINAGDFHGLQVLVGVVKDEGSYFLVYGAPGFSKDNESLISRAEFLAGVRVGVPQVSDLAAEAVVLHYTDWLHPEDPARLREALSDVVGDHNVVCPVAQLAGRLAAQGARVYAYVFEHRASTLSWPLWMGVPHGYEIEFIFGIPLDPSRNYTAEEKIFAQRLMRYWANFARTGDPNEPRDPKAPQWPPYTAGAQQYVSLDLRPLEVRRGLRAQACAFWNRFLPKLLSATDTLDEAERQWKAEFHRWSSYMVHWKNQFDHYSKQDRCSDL

COc1cc(C(=O)N2CCCCCCC2)cc(OC)c1OC
inactive: Potency [1] | Potency [2] | Potency [3] | Potency [4]

F[B-](F)(F)F
inactive: Potency [1] | Potency [2] | Potency [3] | Potency [4]

CCN(CC)CCOC(=O)C1(C2CCCCC2)CCCCC1
inactive: Potency [1] | Potency [2] | Potency [3] | Potency [4]

O=C(O)CCCC[C@@H]1SC[C@@H]2NC(=O)N[C@@H]21
inactive: Potency [1] | Potency [2] | Potency [3] | Potency [4]

CC(O)CC(C)O (stereo not given)
inactive: Potency [1] | Potency [2] | Potency [3] | Potency [4]

Cn1cnc([N+](=O)[O-])c1Sc1ncnc2nc[nH]c12
inactive: Potency [1] | Potency [2] | Potency [3] | Potency [4]

CCCCCC1CCC(=O)O1 (stereo not given)
inactive: Potency [1] | Potency [2] | Potency [3] | Potency [4]

CC(C)(C)CC(C)(C)N
inactive: Potency [1] | Potency [2] | Potency [3] | Potency [4]

CC1(C)O[C@H]2CC(=O)OC[C@]23[C@H]2CC[C@@]4(C)[C@H](c5ccoc5)OC(=O)[C@H]5O[C@]54[C@]2(C)C(=O)C[C@@H]13
inactive: Potency [1] | Potency [2] | Potency [3] | Potency [4]

CCCCCCCCC(=O)O
inactive: Potency [2] | Potency [3] | Potency [4]
3.07 µM (active) and inactive: Potency [1]

ICCc1ccccc1
inactive: Potency [1] | Potency [2] | Potency [3] | Potency [4]

OC1CCCC1
inactive: Potency [1] | Potency [2] | Potency [3] | Potency [4]

Cc1nc2c([nH]1)c(=O)n(C)c(=O)n2Cc1ccco1
inactive: Potency [1] | Potency [2] | Potency [3] | Potency [4]

CC1=C(O)C(=O)CO1
inactive: Potency [1] | Potency [2] | Potency [3] | Potency [4]

CC(C)C(=O)C(C)C
inactive: Potency [1] | Potency [2] | Potency [3] | Potency [4]

C=CCOC(=O)CCCCCCCC
inactive: Potency [1] | Potency [2] | Potency [3] | Potency [4]

C=CC(=O)NCOCCCC
inactive: Potency [1] | Potency [2] | Potency [3] | Potency [4]

NS(=O)(=O)c1cc2c(cc1Cl)NC=NS2(=O)=O
inactive: Potency [1] | Potency [2] | Potency [3] | Potency [4]

O=C(O)CN(CCCN(CC(=O)O)CC(=O)O)CC(=O)O
inactive: activity, negative = inhibition [1] 0.786% [at 23.6 µM] | activity change, negative = inhibition [2] 4.89% [at 23.6 µM] | activity change, negative = inhibition [3] 3.08% [at 23.8 µM] | activity change, negative = inhibition [4] 1.21% [at 23.6 µM]

CCC(C)(O)CCCC(C)C (stereo not given)
inactive: Potency [1] | Potency [2] | Potency [3] | Potency [4]

NS(=O)(=O)c1ccc(Cl)c(S(N)(=O)=O)c1
inactive: Potency [1] | Potency [2] | Potency [3] | Potency [4]

ClC1=C(Cl)C1(Cl)Cl
inactive: Potency [1] | Potency [2] | Potency [3] | Potency [4]

CC(C)(O)C#CC(C)(C)O
inactive: Potency [1] | Potency [2] | Potency [3] | Potency [4]

Nc1ccccc1S(=O)(=O)O
inactive: Potency [1] | Potency [2] | Potency [3] | Potency [4]

CC(C)OB(OC(C)C)OC(C)C
inactive: Potency [1] | Potency [2] | Potency [3] | Potency [4]

CCO[Si](CCCN=C=O)(OCC)OCC
inactive: Potency [1] | Potency [2] | Potency [3] | Potency [4]

COC(OC)OC
inactive: Potency [1] | Potency [2] | Potency [3] | Potency [4]

CN1CCN(c2c(F)cc3c(=O)c(C(=O)O)cn4c3c2OCN4C)CC1
inactive: activity, negative = inhibition [1] 1.67% [at 23.6 µM] | activity change, negative = inhibition [2] 0.0377% [at 23.6 µM] | activity change, negative = inhibition [3] 5.01% [at 23.8 µM] | activity change, negative = inhibition [4] -0.167% [at 23.6 µM]

Cc1occc1S
inactive: Potency [1] | Potency [2] | Potency [3] | Potency [4]

CN(C)C(=O)CNC(=O)Cc1ccccc1
inactive: Potency [1] | Potency [2] | Potency [3] | Potency [4]

O=C1[C@@H]2[C@H]3CC[C@H](C3)[C@@H]2C(=O)N1CCCCN1CCN(c2ncccn2)CC1
inactive: Potency [1] | Potency [2] | Potency [3] | Potency [4]

Cc1ccnc2c1NC(=O)c1cccnc1N2C1CC1
inactive: Potency [1] | Potency [2] | Potency [3] | Potency [4]

O=c1[nH]cnc2nc[nH]c12
inactive: Potency [1] | Potency [2] | Potency [3] | Potency [4]

C/C=C(\C)C(=O)OC/C=C(\C)CCC=C(C)C
inactive: Potency [1] | Potency [2] | Potency [3] | Potency [4]

CC1(C)[C@@H](O[C@H]2O[C@H](C(=O)O)[C@@H](O)[C@H](O)[C@H]2O[C@@H]2O[C@H](C(=O)O)[C@@H](O)[C@H](O)[C@H]2O)CC[C@]2(C)[C@H]3C(=O)C=C4[C@@H]5C[C@@](C)(C(=O)O)CC[C@]5(C)CC[C@@]4(C)[C@]3(C)CC[C@@H]12
inactive: Potency [1] | Potency [2] | Potency [3] | Potency [4]

CCCCCCCCCCOC(C)=O
inactive: Potency [1] | Potency [2] | Potency [3] | Potency [4]

CC1=CCC2CC1C2(C)C (stereo not given)
inactive: Potency [1] | Potency [2] | Potency [3] | Potency [4]

CNCCCC12CCC(c3ccccc31)c1ccccc12
inactive: Potency [1] | Potency [2] | Potency [3] | Potency [4]

NNC(=O)OCc1ccccc1
inactive: Potency [1] | Potency [2] | Potency [3] | Potency [4]

CC(=O)[C@H]1CC[C@H]2[C@@H]3C[C@H](C)C4=CC(=O)CC[C@]4(C)[C@H]3[C@@H](O)C[C@]12C
inactive: Potency [1] | Potency [2] | Potency [3] | Potency [4]

CCCCC(CC)CCC(CC(C)C)OS(=O)(=O)O (stereo not given)
inactive: Potency [1] | Potency [2] | Potency [3] | Potency [4]

CCC(CC)(CC(=O)Nc1cccc(/C=C/c2nc(C3CCC3)cs2)c1)C(=O)O
inactive: Potency [1] | Potency [2] | Potency [3] | Potency [4]

O[C@@H]([C@H](O)[C@H](O)CBr)[C@H](O)CBr
inactive: Potency [1] | Potency [2] | Potency [3] | Potency [4]

Cc1ccccc1S(N)(=O)=O
inactive: Potency [1] | Potency [2] | Potency [3] | Potency [4]

COc1ccc2nc(S(=O)Cc3ncc(C)c(OC)c3C)[nH]c2c1 (stereo not given)
inactive: Potency [1] | Potency [2] | Potency [3] | Potency [4]

CCOC(=O)CN1CCCC1=O
inactive: Potency [1] | Potency [2] | Potency [3] | Potency [4]

CCC(C)(C)OC
inactive: Potency [1] | Potency [2] | Potency [3] | Potency [4]

Cc1ccc(C)c(OCCCC(C)(C)C(=O)O)c1
inactive: Potency [1] | Potency [2] | Potency [3] | Potency [4]

COC(OC)C(C)c1ccccc1 (stereo not given)
inactive: Potency [1] | Potency [2] | Potency [3] | Potency [4]

C=C[C@@]1(C)CC(=O)[C@]2(O)[C@@]3(C)[C@@H](O)CCC(C)(C)[C@@H]3[C@H](O)[C@H](OC(C)=O)[C@@]2(C)O1
inactive: Potency [1] | Potency [2] | Potency [3] | Potency [4]

NC(=O)OCC(COC(N)=O)c1ccccc1
inactive: Potency [1] | Potency [2] | Potency [3] | Potency [4]

OB(O)O
inactive: Potency [1] | Potency [2] | Potency [3] | Potency [4]

Nc1nc(Cl)nc2c1ncn2[C@H]1C[C@H](O)[C@@H](CO)O1
inactive: Potency [1] | Potency [2] | Potency [3] | Potency [4]

O=C1NCCN1CCO
inactive: Potency [1] | Potency [2] | Potency [3] | Potency [4]

CC(C)=CCCC(C)CC(=O)O (stereo not given)
inactive: Potency [1] | Potency [2] | Potency [3] | Potency [4]

CNC1CCCN(c2c(F)cc3c(=O)c(C(=O)O)cn(C4CC4)c3c2OC)C1 (stereo not given)
inactive: Potency [1] | Potency [2] | Potency [3] | Potency [4]

O=C1OC2(c3ccc(O)cc3Oc3cc(O)ccc32)c2ccc(N=C=S)cc21
inactive: Potency [1] | Potency [2] | Potency [3] | Potency [4]

CO[C@@]1(NC(=O)C(C(=O)O)c2ccc(O)cc2)C(=O)N2C(C(=O)O)=C(CSc3nnnn3C)CO[C@@H]21 (stereo not given in full)
inactive: Potency [1] | Potency [2] | Potency [3] | Potency [4]

CC1=C(/C=C/C(C)=C/C=C/C(C)=C/C(=O)O)C(C)(C)CCC1
inactive: Potency [1] | Potency [2] | Potency [3] | Potency [4]

Cc1ccc(N=Nc2c(O)ccc3ccccc23)c(C)c1
inactive: Potency [1] | Potency [2] | Potency [3] | Potency [4]

CCCCCCn1c(=O)c2c(ncn2C)n(C)c1=O
inactive: Potency [1] | Potency [2] | Potency [3] | Potency [4]

O=S(=O)(O)CCO
inactive: Potency [1] | Potency [2] | Potency [3] | Potency [4]

Cn1cnc2c(=O)[nH]c(N)nc21
inactive: Potency [1] | Potency [2] | Potency [3] | Potency [4]

Cc1cc(O)c(Cl)c(C)c1Cl
inactive: Potency [1] | Potency [2] | Potency [3] | Potency [4]

O=C(Nc1cccc(C2=NCCN2)c1)Nc1cccc(C2=NCCN2)c1
inactive: activity change, negative = inhibition [4] -3.93% [at 23.6 µM]
active: Potency [1] 3.79 µM | Potency [2] 10.7 µM | Potency [3] 2.13 µM

OCc1ccccc1
39.4 µM (active) and inactive: Potency [1]
inactive: Potency [2] | Potency [3] | Potency [4]

O=C(O)CCC(=O)OC[C@@H](NC(=O)C(Cl)Cl)[C@H](O)c1ccc([N+](=O)[O-])cc1
inactive: Potency [1] | Potency [2] | Potency [3] | Potency [4]

CCCCCCCCCCCO
inactive: Potency [1] | Potency [2] | Potency [3] | Potency [4]

N#Cc1ccc(CC(=O)c2cccc(C(F)(F)F)c2)cc1
inactive: Potency [1] | Potency [2] | Potency [3] | Potency [4]

COC(=O)CC(C)CCC=C(C)C (stereo not given)
inactive: Potency [1] | Potency [2] | Potency [3] | Potency [4]

CC(C)c1ccccc1N
inactive: Potency [1] | Potency [2] | Potency [3] | Potency [4]

CCCOCCC
inactive: Potency [1] | Potency [2] | Potency [3] | Potency [4]

CCCCCCCCOC(C)=O
inactive: Potency [1] | Potency [2] | Potency [3] | Potency [4]

NS(=O)(=O)c1ccc(NC(=O)CCC(=O)O)cc1
inactive: Potency [1] | Potency [2] | Potency [3] | Potency [4]

C=C(C)C(=O)OCCC[Si](OC)(OC)OC
inactive: Potency [1] | Potency [2] | Potency [3] | Potency [4]
